PglD inh: C. jejuni PglD acetyltransferase inhibitors, primary screen, biochemical, DTNB colorimetric, single point. UDP-N-acetylbacillosamine N-acetyltransferase PglD (Campylobacter jejuni). purified PglD enzyme, DTNB colorimetric CoA detection. inhibition, % at 12.5 µM. actives 0.098% (n = 360,000). AID 602405, 2012; in the data active means inhibition above about 16%, passing the limit was not always enough
HIV Env fusion: inhibitors of HIV-1 Env-driven cell-cell fusion, primary screen, HeLa-JRFL effector, CEM21 target cells, luciferase. actives 1.1% (n = 360,000). inhibition, % at 12.3 µM;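 active means mean replicate inhibition score of at least 50 and every replicate individually at or above 50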;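 further: 0% = plate neutral controls and 100% = maraviroc near 300 nM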
CFTR F508del cor: F508del CFTR correction, initial screen, CFBE line, single point; CFBE cells, YFP halide quenching; stimulated with forskolin plus potentiator P3; % fluorescence drop versus neutral controls; activity (quench increase), % at 7.58 µM; actives 0.36% (n = 350,000); AID 720511, 2013;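 active means mean added fluorescence quench of at least 8% versus neutral control, with both replicates also reaching 8%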;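 further: cells transiently co-express mutant CFTR-F508del with the halide-sensitive YFP; corrector assay measuring rescue of mutant channel to the surface after 24 h compound exposure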
ALR H2O2 inh: inhibitors of human ALR sulfhydryl oxidase, primary screen, biochemical, H2O2 detection, HRP-luminol luminescence, single point; FAD-linked sulfhydryl oxidase ALR (Homo sapiens), P55789; purified ALR, DTT oxidation; inhibition, % (concentration not given with the values); actives 3.8% (n = 290,000); AID 485317, 2010;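 active means mean replicate inhibition above about 79%, with every replicate also reaching it, limit read from the data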
Casp6 inh: human caspase-6 inhibitors, primary screen, biochemical, VEID-R110 fluorescence, single point, set 2; purified caspase-6, Z-VEID-R110 cleavage fluorescence; inhibition, % at 12.5 µM; actives 0.53% (n = 350,000);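 active means mean inhibition across replicates at least about 35%, with every replicate also reaching that limit, limit read from the data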;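 further: 0% = median of neutral control wells and 100% = no fluorescence left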
NSD2 HMT inh: NSD2 histone methyltransferase inhibitors, primary screen, biochemical, AlphaScreen, single concentration, set 2; AID 743445, 2014; Histone-lysine N-methyltransferase NSD2 (Homo sapiens), O96028; actives 0.54% (n = 310,000); NSD2 peptide methylation, 120 min; inhibition, % at 12.5 µM; in the data active means inhibition above about 50%
Target sequence (O96028 whole entry, looked up): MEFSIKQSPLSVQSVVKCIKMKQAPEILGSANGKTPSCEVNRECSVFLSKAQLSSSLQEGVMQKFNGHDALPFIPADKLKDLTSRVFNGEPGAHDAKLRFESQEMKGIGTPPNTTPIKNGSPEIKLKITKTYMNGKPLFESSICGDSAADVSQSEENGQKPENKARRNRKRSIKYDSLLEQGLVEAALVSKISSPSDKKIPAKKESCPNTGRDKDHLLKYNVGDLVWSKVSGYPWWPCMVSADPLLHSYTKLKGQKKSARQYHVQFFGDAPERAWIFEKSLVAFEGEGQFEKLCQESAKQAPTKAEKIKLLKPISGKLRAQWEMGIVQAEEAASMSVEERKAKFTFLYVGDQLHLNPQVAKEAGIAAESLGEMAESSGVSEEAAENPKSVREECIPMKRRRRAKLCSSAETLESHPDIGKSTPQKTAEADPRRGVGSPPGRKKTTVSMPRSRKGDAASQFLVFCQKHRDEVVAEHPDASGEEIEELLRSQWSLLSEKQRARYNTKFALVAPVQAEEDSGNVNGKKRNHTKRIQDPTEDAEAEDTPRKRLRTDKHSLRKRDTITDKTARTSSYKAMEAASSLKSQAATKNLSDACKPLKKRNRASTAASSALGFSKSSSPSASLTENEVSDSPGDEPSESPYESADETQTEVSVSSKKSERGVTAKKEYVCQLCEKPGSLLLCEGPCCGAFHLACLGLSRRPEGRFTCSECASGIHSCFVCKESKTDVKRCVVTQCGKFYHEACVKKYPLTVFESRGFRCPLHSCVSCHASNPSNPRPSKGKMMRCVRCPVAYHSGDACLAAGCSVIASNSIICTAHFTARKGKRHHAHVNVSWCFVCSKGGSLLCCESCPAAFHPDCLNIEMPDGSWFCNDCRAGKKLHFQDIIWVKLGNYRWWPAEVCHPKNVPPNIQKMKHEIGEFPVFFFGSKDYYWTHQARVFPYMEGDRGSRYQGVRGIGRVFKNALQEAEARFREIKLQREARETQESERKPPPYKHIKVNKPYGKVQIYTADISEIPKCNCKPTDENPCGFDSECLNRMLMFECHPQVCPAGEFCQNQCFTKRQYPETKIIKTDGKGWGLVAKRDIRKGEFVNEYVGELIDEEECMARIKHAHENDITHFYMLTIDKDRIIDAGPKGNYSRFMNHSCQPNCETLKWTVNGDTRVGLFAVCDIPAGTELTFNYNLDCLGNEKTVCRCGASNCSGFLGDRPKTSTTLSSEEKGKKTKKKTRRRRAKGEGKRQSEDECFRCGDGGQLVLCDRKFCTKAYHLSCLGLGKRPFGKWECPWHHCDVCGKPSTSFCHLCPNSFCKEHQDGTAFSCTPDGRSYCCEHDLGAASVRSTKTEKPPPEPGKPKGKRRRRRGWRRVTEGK
* hit, by the source's call; [ ] = another dose, or the depositor's remark. Hits are enriched below; roughly 4.1% of the tested compounds scored in any of these assays.

What do the screens show for `COc1ccc(S(=O)(=O)Nc2ccc3c(c2)CC(=O)N([C@H](C)CO)C[C@H](C)[C@@H](CN(C)S(=O)(=O)c2ccccc2)O3)cc1`?
PglD inh: 3; HIV Env fusion: 1[16.7 µM]; CFTR F508del cor: -1

Results for CCOc1ccc(N(CC(=O)NCCSCc2ccc(Cl)cc2)S(C)(=O)=O)cc1 ?
PglD inh: 0; HIV Env fusion: 80*; CFTR F508del cor: 1; ALR H2O2 inh: 0; Casp6 inh: -5; NSD2 HMT inh: -2

Results for CC(C)NC(=O)Nc1ccc2c(c1)C(=O)N([C@@H](C)CO)C[C@@H](C)[C@H](CN(C)C(=O)NC1CCCCC1)OCCCC[C@H](C)O2 ?
PglD inh: 0; HIV Env fusion: 12[16.7 µM]; CFTR F508del cor: 1; Casp6 inh: 6

What do the screens show for `CCSc1nc(N2CCOCC2)c2c(c1C#N)CC(C)(C)N(C)C2`?
PglD inh: 10; NSD2 HMT inh: 5

How did C[C@@H]1CN([C@@H](C)CO)C(=O)Cc2cc(NC(=O)Nc3ccc4c(c3)OCO4)ccc2O[C@H]1CN(C)Cc1ccc(-c2ccccc2)cc1 do in these assays?
PglD inh: 3; HIV Env fusion: 34[16.7 µM]; CFTR F508del cor: -2; Casp6 inh: 2

What do the screens show for `O=[N+]([O-])c1cc(O)c2ncccc2c1`?
HIV Env fusion: 36; CFTR F508del cor: -7; ALR H2O2 inh: -57; Casp6 inh: 47*; NSD2 HMT inh: 22

How did CCC(=O)N1CC2(C1)CN(C(C)=O)[C@@H](CO)c1[nH]c3cc(OC)ccc3c12 do in these assays?
CFTR F508del cor: 0

How did Nc1cccnc1Oc1ccc(F)cc1 do in these assays?
HIV Env fusion: -1; CFTR F508del cor: -1; ALR H2O2 inh: -12; Casp6 inh: 52*; NSD2 HMT inh: 38

How did COc1ccc(NC(=O)Nc2ccc3c(c2)C(=O)N([C@@H](C)CO)C[C@@H](C)[C@H](CN(C)Cc2ccc(C(F)(F)F)cc2)OCCCC[C@@H](C)O3)cc1 do in these assays?
PglD inh: -1; HIV Env fusion: inconclusive; CFTR F508del cor: -3; Casp6 inh: 0

How did COCC(=O)Nc1ccc2c(c1)[C@@H]1C[C@H](CC(=O)NCc3cccnc3)O[C@@H](CO)[C@@H]1O2 do in these assays?
PglD inh: -3; HIV Env fusion: -3[16.7 µM]; CFTR F508del cor: 0; Casp6 inh: -3

What do the screens show for `Cc1ccc(S(=O)(=O)N/N=C/c2ccc(C(=O)O)cc2)cc1`?
PglD inh: 3; ALR H2O2 inh: 5; NSD2 HMT inh: 0

What do the screens show for `O=C(CSc1nnc(-c2ccc(F)cc2)c2ccccc12)Nc1cccc(Cl)c1`?
CFTR F508del cor: 2; ALR H2O2 inh: -9; Casp6 inh: -4; NSD2 HMT inh: -2

What do the screens show for `Cc1cc(-c2ccccc2)nc(N(C)NC(=O)C2CC2)c1S(C)(=O)=O`?
PglD inh: 5; HIV Env fusion: 23; CFTR F508del cor: 8.5*; ALR H2O2 inh: -6; Casp6 inh: -2; NSD2 HMT inh: 1

How did COc1ccc(-c2nnn(CC(=O)N(Cc3cccs3)C(C)C(=O)NC3CCCC3)n2)cc1OC (configuration not stated) do in these assays?
PglD inh: -1; HIV Env fusion: 78*; ALR H2O2 inh: -13

How did COc1cccc(CN2CCSCC2)c1 do in these assays?
PglD inh: -6; CFTR F508del cor: 3; ALR H2O2 inh: -8; Casp6 inh: -1; NSD2 HMT inh: 0

Results for Cn1c(CN2CCN(c3ccc(Cl)cc3)CC2)nc2ccccc21 ?
HIV Env fusion: 29; ALR H2O2 inh: 3; NSD2 HMT inh: 1

Results for CCOC(=O)N1CCN(C(=O)CSCc2nc(-c3ccccc3F)oc2C)CC1 ?
PglD inh: 5; HIV Env fusion: 30; ALR H2O2 inh: 100*

What do the screens show for `COCOc1cc(O)c2c(=O)c(OCOC)c(-c3ccc(OCOC)c(OCOC)c3)oc2c1`?
PglD inh: 3; CFTR F508del cor: 4; ALR H2O2 inh: 14; Casp6 inh: 51*

How did CCCNC(=O)C[C@H]1CC[C@@H]2[C@H](COc3ccc(NC(=O)NC(C)C)cc3C(=O)N2C)O1 do in these assays?
PglD inh: 4; CFTR F508del cor: -2

What do the screens show for `CC(C)(C)NC(=O)C(c1ccncc1)N(Cc1cccs1)C(=O)c1csnn1` (configuration not stated)?
PglD inh: 4; HIV Env fusion: 7; CFTR F508del cor: 1; ALR H2O2 inh: -2; Casp6 inh: 1; NSD2 HMT inh: 27

How did CCOC(=O)c1ccc(NC(=O)CSc2nc3sc(C(=O)O)c(C)c3c(=O)[nH]2)cc1 do in these assays?
HIV Env fusion: 10; CFTR F508del cor: -1; ALR H2O2 inh: 98*; Casp6 inh: 2; NSD2 HMT inh: -1

How did O=C(c1ccc(Br)o1)N1CCN=C1SCc1cccc(F)c1 do in these assays?
PglD inh: 2; HIV Env fusion: -15; CFTR F508del cor: 3; ALR H2O2 inh: 58; Casp6 inh: 3

Results for FC(F)(F)COc1nc(N2CCOCC2)nc(N(c2ccccc2)c2ccccc2)n1 ?
PglD inh: 2; HIV Env fusion: 76*; NSD2 HMT inh: -1

How did CO[C@@H]1CN(C)C(=O)c2ccc(NC(=O)Nc3ccccc3F)cc2OC[C@@H](C)N(C)C[C@@H]1C do in these assays?
PglD inh: -5; CFTR F508del cor: 2; Casp6 inh: 1

Results for COc1ccc(NC(=O)N(C)C[C@H]2Oc3c(NS(=O)(=O)c4ccccc4)cccc3C(=O)N([C@@H](C)CO)C[C@@H]2C)cc1 ?
HIV Env fusion: -8[16.7 µM]; CFTR F508del cor: -4

Results for Cc1ccc(-c2csc(NC(=O)CSC3=NCCS3)n2)cc1 ?
PglD inh: -7; HIV Env fusion: -70; ALR H2O2 inh: 100*; NSD2 HMT inh: -1

Results for Cn1c(N/N=C/c2ccccc2)nc2sc3c(c2c1=O)CCC3 ?
PglD inh: -1; ALR H2O2 inh: 92*; NSD2 HMT inh: 2

What do the screens show for `O=C(CNC1CCCCCC1)Nc1ccc(N2CCCC2)cc1`?
ALR H2O2 inh: 94*

Source: PubChem BioAssay
